Data on 98 molecules can be found in PubChem BioAssay AID431 (Sanford-Burnham Center for Chemical Genomics, 2006).

The whole screen tested about 63,000 compounds, of which about 1,100 (1.7%) were called active.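 How the source made its calls: active means compounds whose percent cytotoxicity in the single-dose primary screen, scaled between solvent and toxic-drug controls, exceeds 50; inactive means the rest.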 The full list was thinned out, with actives kept by preference. Measured potencies and affinities stand elsewhere.

The assay is described as follows: cytotoxicity in KRAS-transformed pancreatic duct cells, primary screen, cell-based, fluorescence, HTS (AID 431).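 Further: 0% = DMSO solvent wells and 100% = doxorubicin-treated wells.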 The conditions noted are these: HPDE-C7K KRASV12 cells, Alamar Blue viability, 48 h; at 10 µM; hits give high values.
Consider `Nc1c(Br)cc(Br)c(N2CCCC2=O)c1Br`, for which the cytotoxicity is 0.5% (inactive).
Regarding `CCCCNC(=O)c1sc(=S)n2c1[nH]c(=O)c1ccccc12`, the cytotoxicity is 62.6% (active).
`COc1cccc(C2CC(=O)Nc3cc4c(cc32)OCCO4)c1OC(C)C` (stereo not drawn): the cytotoxicity is 34.4% (inactive).
As for `COc1cc(C(C)=O)ccc1OC(=O)C(C)N1C(=O)c2ccccc2C1=O` (stereo not drawn), the cytotoxicity is -5.8% (inactive).
Regarding `CC1(C)C(=O)Nc2ccccc2N1C(=O)CN1C(=O)c2ccccc2C1=O`, the cytotoxicity was -3.5% (inactive).
As for `O=C(c1cc(-c2ccccn2)nc2c(Cl)cccc12)N1CCN(C(=O)C2CCCO2)CC1` (stereo not drawn), the cytotoxicity was 0.1% (inactive).
For the molecule `Nc1nc(NC(=O)c2ccco2)nn1-c1ccccc1`, the cytotoxicity was 4.5% (inactive).
With `O=C(Cc1ccc(Cl)cc1)Nc1ccc(-c2nnc(-c3ccco3)o2)cc1`, the cytotoxicity was 4.4% (inactive).
Take `CCN1C(=O)CS/C1=N\c1nccs1`: the cytotoxicity was -4.6% (inactive).
For the molecule `CC1Cn2c(nnc2-c2ccc(F)cc2)S1` (stereo not drawn), the cytotoxicity was 11.1% (inactive).
As for `Cc1sc2ncnc(SCC(=O)N3CCCC3)c2c1C`, the cytotoxicity was -13.4% (inactive).
The value for `COCCSc1ccccc1C(=O)NCCCn1ccnc1` was -28.4% (inactive); that for `Cc1cc(NC(=O)CSc2nnc3c(C)cc4c(C)ccc(C)c4n23)no1` was 70.6% (active); that for `CCOc1ccccc1NC(=O)N1CCCC1C(=O)Nc1ccc(NC(C)=O)cc1` (stereo not drawn) was -3.3% (inactive).
On to `COc1ccccc1C1C2CCCCC2(O)CCN1CC(=O)Nc1ccccc1` (stereo not drawn), for which the cytotoxicity was -7.4% (inactive).
With `CC(C)(C)C1CCc2onc(C(=O)NCc3ccc(F)cc3)c2C1` (stereo not drawn) the figure was -7% (inactive); with `CCOC(=O)N1CCN(c2nc(C)c3c(n2)CC(C)CC3=O)CC1` (stereo not drawn), -14.7% (inactive).
Consider `C=C(C)COc1ccc(-c2[nH]ncc2Oc2ccccc2OCC)c(O)c1`, for which the cytotoxicity was 78.4% (active).
Take `COc1cc(Cl)c(C)cc1NC(=O)CSc1nnc(-c2ccccn2)n1Cc1ccco1`: the cytotoxicity was -4.6% (inactive).
With `CC1CN(C(=O)c2cc3cc(Cl)cc(Cl)c3oc2=O)CC(C)O1` (stereo not drawn), the cytotoxicity was -12.2% (inactive).
`CC1=C(C#N)C(C)C2=C(CC(C)(C)CC2=O)N1` (stereo not drawn): the cytotoxicity was -3.6% (inactive).
With `CN1CCc2ccccc2C1C1CCNCC1` (stereo not drawn) the figure was 1.4% (inactive); with `COc1ccc(C2C(C#N)=C(C)NC3=C2C(=O)c2ccccc23)cc1` (stereo not drawn), 53.8% (active).
Consider `Oc1ccc(Br)cc1-c1cc(-c2ccccc2F)[nH]n1`, for which the cytotoxicity was 18% (inactive).
With `CC(/C=C/c1ccccc1)=N/O` the figure was -7.4% (inactive).
Turning to `CN1C(=O)CC(C(=O)Nc2ccc(F)cc2)SC1=Nc1ccc2c(c1)OCO2` (stereo not drawn), the cytotoxicity was 12.5% (inactive).
Turning to `COC(=O)c1ccsc1NC(=O)CN1C(=O)CCC1=O`, the cytotoxicity was -1.3% (inactive).
For `CCn1c(=O)c(C(=O)Nc2cccnc2)c(O)c2ccccc21`, the cytotoxicity is 11.7% (inactive).
For `CCn1c(SCC(=O)c2cc(OC)ccc2OC)nc2c1c(=O)n(C)c(=O)n2C`, the cytotoxicity is -4.8% (inactive).
As for `CCCCCn1c(CN2CCCCC2CC)nc2c1c(=O)n(C)c(=O)n2C` (stereo not drawn), the cytotoxicity was 8.3% (inactive).
Take `CCCC(c1nnnn1C(C)(C)CC)N(Cc1ccco1)Cc1cc2ccc(OC)cc2[nH]c1=O` (stereo not drawn): the cytotoxicity is 55.7% (active).
With `CC(C)CCn1c(NCCc2ccccc2)nc2c1c(=O)n(C)c(=O)n2C` the figure was 0.9% (inactive).
For `COC(=O)c1cc(NC(=O)c2nccnc2C(=O)O)cc(C(=O)OC)c1`, the cytotoxicity is -2.1% (inactive).
As for `COC(=O)c1ccc(-c2ccco2)n1Cc1nc(-c2ccc(OC)c(OC)c2)oc1C`, the cytotoxicity is 74.4% (active).
With `Cn1c(=O)oc2cc(S(=O)(=O)NCCC(=O)NCCc3ccccc3)ccc21`, the cytotoxicity is 0.1% (inactive).
Turning to `COC(=O)c1ccsc1NC(=O)C1COc2ccccc2O1` (stereo not drawn), the cytotoxicity is 4.6% (inactive).
As to `Cc1cccc(COc2ccc(/C(O)=C3\C(=O)C(=O)N(CCN(C)C)C3c3ccncc3)cc2)c1` (stereo not drawn), the cytotoxicity is 0.7% (inactive).
As for `CCCCn1c(-c2cc(Cl)ccc2OC)n[nH]c1=S`, the cytotoxicity was -11.5% (inactive).
`O=C(OCN1C(=O)c2ccccc2C1=O)c1ccccc1`: the cytotoxicity was 2.9% (inactive).
Turning to `CCOc1ccc(-c2n[nH]c(C)c2-c2ccccc2OC)c(O)c1`, the cytotoxicity was -3.5% (inactive).
The value for `N#CC1=C(N)SC(N)=C(C#N)C1c1ccnc2ccccc12` was -13.5% (inactive); that for `O=C(NCc1ccncc1)c1c(F)c(F)c(F)c(F)c1F` was -8.2% (inactive).
With `COc1ccc(CC(C)N2CCN(c3ccccc3OC)CC2)cc1OC` (stereo not drawn) the figure was 8.7% (inactive).
For the molecule `O=C(Nc1ccc(N2CCN(c3ccc(O)cc3)CC2)cc1)Oc1ccccc1`, the cytotoxicity was 65.7% (active).
For `COc1ccc(OC)c(C2C(C#N)=C(N)Oc3cc(N)ccc32)c1` (stereo not drawn), the cytotoxicity is 9.4% (inactive).
The value for `O=C(NCc1ccccn1)C1CCN(S(=O)(=O)c2cccs2)CC1` was -6.5% (inactive).
The value for `O=C(Nc1ccccc1)c1ccc(S(=O)(=O)NCC2CCCO2)cc1` (stereo not drawn) was -7.8% (inactive); that for `O=C(Cc1ccc(Cl)cc1)Nc1ccc(N2CCN(C(=O)c3ccco3)CC2)c(Cl)c1` was 21.6% (inactive).
`CCC(C)NC(=O)CN(c1ccc2c(c1)OCO2)S(=O)(=O)c1c(C)n[nH]c1C` (stereo not drawn): the cytotoxicity was 3.1% (inactive).
As for `CCSC1=C(C#N)C(c2cccs2)C(C(=O)OC)=C(C)N1` (stereo not drawn), the cytotoxicity was 15.4% (inactive).
Consider `Cn1c(SCC(=O)NCc2cccs2)nnc1-c1cccs1`, for which the cytotoxicity was -2.7% (inactive).
With `CCN(CC)c1ccc2cc(-c3nnc(-c4ccncc4)o3)c(=O)oc2c1` the figure was 71.1% (active); with `Cn1c(=O)c2c(nc(CN3CCN(c4ccc(F)cc4)CC3)n2CCN2CCOCC2)n(C)c1=O`, -4.6% (inactive); with `CC(=O)OCCNc1cc(N2CCN(C)CC2)c2noc3c2c1C(=O)c1ccccc1-3`, 16.8% (inactive).
In the case of `COc1ccc(-n2ccnc2SCC(=O)NCc2ccc3c(c2)OCO3)cc1`, the cytotoxicity was 3.4% (inactive).
Take `O=C(c1cc2cc(Br)ccc2oc1=O)N1CCN(c2ccccn2)CC1`: the cytotoxicity was -8.8% (inactive).
Regarding `CCOC(=O)Cc1nnc2c(Nc3ccc(C)cc3)nc3nonc3n12`, the cytotoxicity was -14% (inactive).
Consider `O=S(=O)(NCc1cccs1)c1cccc2cccnc12`, for which the cytotoxicity is 6.5% (inactive).
As to `O=C(c1ccncc1)N1CCN(C(=O)c2ccncc2)CC1`, the cytotoxicity was -16.4% (inactive).
For `COC(=O)C(NC(C)=O)(Nc1ccc(Br)cc1)C(=O)OC`, the cytotoxicity is 53.3% (active).
In the case of `CCCCOc1cccc(C(=O)N(Cc2ccco2)C2CCS(=O)(=O)C2)c1` (stereo not drawn), the cytotoxicity was -19.4% (inactive).
Consider `CCOC(=O)Nc1ccc2c(c1)N(C(=O)CCN1CCOCC1)c1ccccc1S2`, for which the cytotoxicity is 0.3% (inactive).
Regarding `CCOc1ccccc1NC(=O)CSc1nnnn1-c1ccc(C(=O)OC)cc1`, the cytotoxicity is 0.9% (inactive).
The value for `COc1cc2nc(N3CCN(C(=O)C4COc5ccccc5O4)CC3)nc(N)c2cc1OC` (stereo not drawn) was 43.4% (inactive); that for `CCOc1ccc(-c2nnn(CC(=O)Nc3cc(OC)ccc3OC)n2)cc1OCC` was 70.6% (active); that for `Cc1ccccc1NC(=O)N1CCCC(c2nc(-c3ccc(C(C)C)cc3)no2)C1` (stereo not drawn) was 28.5% (inactive).
Consider `COCCn1nnnc1CN1CCC(NC(=O)c2ccc(Br)cc2)CC1`, for which the cytotoxicity was -2.4% (inactive).
Turning to `Cc1cccc(Cn2cnc3c(nnn3Cc3ccc(Cl)cc3)c2=O)c1`, the cytotoxicity was -2.1% (inactive).
As for `CCOC(=O)c1c(NC(=O)CSc2n[nH]c(N)n2)sc(CC)c1C`, the cytotoxicity was 0% (inactive).
For the molecule `Cc1ccc(C)c(NC(=O)CN(C)S(=O)(=O)c2ccc(F)cc2)c1`, the cytotoxicity is -4.8% (inactive).
On to `ONC(=Nc1ccccc1)C(=Nc1ccccc1)NO`, for which the cytotoxicity was -6.3% (inactive).
`Oc1ccc(CNc2ccccc2)c2cccnc12`: the cytotoxicity was 44.4% (inactive).
As to `COc1ccc(-c2nnc(NC(=O)c3ccc(S(=O)(=O)N4COCC4(C)C)cc3)o2)cc1`, the cytotoxicity was 14.3% (inactive).
The value for `O=C(CSc1nc2ccccc2c(=O)n1Cc1ccco1)NCc1ccccc1` was 58.5% (active); that for `CCCCn1c(=O)cc(O)c2ccccc21` was -12.7% (inactive); that for `Cc1nnc(NC(=O)c2ccc(S(=O)(=O)N3CCCCCC3)cc2)o1` was 6.5% (inactive).
On to `CCOC(=O)N1CCC(NC(=O)c2csc3c2CCCC3)CC1`, for which the cytotoxicity was -1.5% (inactive).
On to `CCOC(=O)c1ccc(NC(=O)NC(C)C2CCCO2)cc1` (stereo not drawn), for which the cytotoxicity is -0.2% (inactive).
Take `COc1ccc(-c2nnn(CC(=O)N(C3CCCCC3)C(C)C(=O)NC3CCCC3)n2)cc1OC` (stereo not drawn): the cytotoxicity is -4.4% (inactive).
As to `CCn1c(Sc2nc(C)nc3scc(-c4cccs4)c23)n[nH]c1=O`, the cytotoxicity was -16.8% (inactive).
Consider `COCCNC(=O)c1cc2cc(Br)cc(OC)c2oc1=O`, for which the cytotoxicity is 0.9% (inactive).
Regarding `CCN1CCN(Cc2cc(=O)oc3cc(C)cc(C)c23)CC1`, the cytotoxicity was 7.2% (inactive).
For the molecule `Cc1occc1-c1nc(-c2ccccn2)no1`, the cytotoxicity was -13.5% (inactive).
Turning to `Cc1c(Cl)cccc1NC(=O)CSCc1cc(=O)[nH][nH]1`, the cytotoxicity is -8.5% (inactive).
Regarding `OCC(CO)(CO)N=Cc1c(O)ccc2ccccc12`, the cytotoxicity was 68% (active).
In the case of `COc1ccc2nc3oc(C(=O)N4CCN(c5cccc(Cl)c5)CC4)cc3cc2c1`, the cytotoxicity was 25.9% (inactive).
Consider `COc1ccc(NC(=O)c2cc3n(n2)C(C(F)(F)F)CC(c2ccc4c(c2)OCO4)N3)cc1OC` (stereo not drawn), for which the cytotoxicity was 69.1% (active).
Consider `FC(F)(F)c1cccc(CN2CCCCCC2)c1`, for which the cytotoxicity is -5.3% (inactive).
The value for `COC(=O)c1ccc(-c2nc3ccccc3o2)cc1` was -20.7% (inactive); that for `Cc1ccc2oc(-c3ccc(NC(=O)c4ccc5c(c4)OCO5)cc3)nc2c1` was 85.1% (active).
The value for `CC(=O)c1cc(F)c(N2CCCC2)cc1C` was -6.1% (inactive); that for `C=CCn1cnc2c(c1=O)c1nc3ccccc3nc1n2-c1ccccc1` was -1.9% (inactive); that for `CCCN(CCC)S(=O)(=O)c1ccc(C(=O)Nc2nnc(-c3cc(OC)cc(OC)c3)o2)cc1` was 52.7% (active).
The value for `COC(=O)Cc1cc(=O)n(-c2nc3ccccc3[nH]2)[nH]1` was 4.2% (inactive); that for `COc1ccccc1NC(=O)N(Cc1ccco1)Cc1cc2cccc(C)c2[nH]c1=O` was -5% (inactive); that for `CCc1nc(Nc2ccc(N3CCN(C(C)=O)CC3)cc2)c2oc3ccccc3c2n1` was 52.7% (active).
On to `Cc1ccc2c(c1)c(C)c(C)n2CC(O)Cn1nc(C)cc1C` (stereo not drawn), for which the cytotoxicity was -6.3% (inactive).
For the molecule `CC1CCCCN1S(=O)(=O)c1ccc(C(=O)Nc2nnc(-c3ccccc3Cl)o2)cc1` (stereo not drawn), the cytotoxicity was 56.7% (active).
